Data from the OligoGym collection.

What follows are sequences tested against FAM163B (assay: pooled miR-30 sensor sort-seq; sequence = guide strand). Details: shRNA.
Further: reference of the scale not given here.

Sequence	sensor-assay potency score (higher = more potent)
TAGAGCACGCGCTCCCCGCCGT	-0.76
TCTTGCAGCAGTAGTACTGGAG	-0.35
TCCGACTCGTCCTTCTTGCAGC	-1.44
TCCTCCGACTCGTCCTTCTTGC	-1.53
TTGGTCAGCACCAGGTTGCGGT	-0.802
TCGCAGTGGGAGCAGCTGCGGC	-1.52
TAGCACAGAACAGCGATGATGC	-0.556
TCCTGCAGGAAGAAGGTGGGGG	-0.682
TTCTGGCTGAAGGAGGTGGAGG	-1.34
TTGTAGAGCACGCGCTCCCCGC	-1.32
TTGCGGTTGGAGTGCAGCGGGG	-1.47
TTCTTGCAGCAGTAGTACTGGA	-0.857

Each sequence was assayed against FAM164C in the same assay as above. Details: shRNA.

Sequence	sensor-assay potency score (higher = more potent)
TAGAGGTGGAAGACAGTTCTTG	-0.364
TTGATGGTCTTACACTTGGGAA	-1.53
TTTGTTGCTCAAAAGCTGCTTC	0.134
TTCTTGATGGTCTTACACTTGG	-0.537
ATCACTTTCTGGATCTTGCTGG	0.553
TTTACTGCTGAAGAGAAGCAGA	-0.62
TTATCCAGAATCAACTCTTTGT	-0.353
TTTCTTTCTGCTTTGCATCAAA	-1.22
TAGCTCTGCAGGCAGATCTGGG	-1.11
TAATTTTCTGTAGCTCTCCGTT	-0.559
TAGTCTTCGGATCTGCACCCAC	-0.402

These sequences were tested against FAM174A in the same assay as above. Details: shRNA.

Sequence	sensor-assay potency score (higher = more potent)
AAGTACACCAGCACCGCGCCGC	-0.391
TATCTCCTAGTCTTTCGGTTTC	-1.02
TGATCGTCCGTCTCAAGCCCGG	-1.42
TTCTTCTTCTCATCCTGACCGT	-0.117
TAGTTCAGGCAGCAACAGCAGG	-1.17
ATATCTCCTAGTCTTTCGGTTT	-1.26
TCTTCTTCTCATCCTGACCGTC	-0.459
ATTTTCTATGTTAGTGTCCAAA	-1.74
TGTTAGTGTCCAAAACTCCATA	-0.864
TTGGCATCAAACAACGTGTTGT	-0.0509
TTCTAAAGGTGTCAATTCCATA	-1.28
TAGTCTTTCGGTTTCTTCTTCT	0.156
